A selection: hits, their analogues and other compounds. The true share with any hit is near 15%.
HCMV antiviral: inhibitors of human cytomegalovirus. HFF cells, HCMV-luciferase reporter, 72 h; stronger effect = lower value. activity change, negative = inhibition, % at 57.5 µM. actives 4.5% (n = 410,000). AID 1259415; in the data active means activity change below about -60%; inconclusive means no clear call, values can overlap the other calls; inactive means above about -39%
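Luciferase read-out from HCMV-luciferase-infected HFFs (MOI 1 PFU/cell) 72 h post infection at 37C; compounds added after 16 h cell attachment; activity normalized between buffer-only basal and Salinomycin (10uM) inhibitor controls.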
Sm TGR inh: blocks Schistosoma mansoni thioredoxin glutathione reductase; Potency, µM (highest dose often 114 µM), actives largely listed as inhibitors; actives 3% (n = 360,000); Q962Y6; purified TGR, DTNB reduction, TNB absorbance 405 nm; AID 485364; further: nearly all actives have a fitted effect of over 60% in size
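First, TGR (20 nM dispensed) and NADPH were mixed with compound. Second, a 15 min room-temperature incubation followed. Third, further NADPH and then DTNB were added to start the reaction. Finally, TNB absorbance was monitored kinetically.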
HCV inh: inhibitors of hepatitis C virus infection; Huh7.5.1 HCVcc-Cre infection, luciferase reporter, 44 h; Potency, µM (highest dose often 41.8 µM), most hits filed as inhibitors; actives 3.4% (n = 340,000)
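Seed cells (1,000/well) for 4 h; treat with compound and infect with HCVcc-Cre, moi about 0.5. Incubate 44 h, then detect luciferase activity.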
SARS PLP yeast: inhibitors of SARS-CoV papain-like protease in yeast; S. cerevisiae expressing SARS-CoV PLpro, growth rescue; Potency, µM (titrated, usually from 32.9 µM), actives largely listed as activators; actives 0.19% (n = 330,000); AID 485353; calls by dose curve; further: nearly all actives have a fitted effect of over 55% in size
Pf growth 48h: P. falciparum growth inhibition at 48 hours (one generation); AID 504832; P. falciparum luciferase growth in erythrocytes, 48 h; Potency, µM (top dose mostly 28.7 µM), actives largely listed as inhibitors; actives 5.9% (n = 310,000)
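Growth was read as firefly luciferase luminescence after a 48 h, 37 C, 5% CO2 exposure of compounds to reporter-bearing P. falciparum cultures (0.1% parasitemia, 2% hematocrit final) in Albumax-supplemented RPMI 1640.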
Pf growth 96h: inhibits malaria parasite growth, 96 h. P. falciparum luciferase reporter growth, 96 h. Potency, µM (top dose mostly 28.7 µM), hits mostly inhibitors. actives 6.9% (n = 320,000)
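P. falciparum expressing integrated firefly luciferase, in erythrocytes at 2% hematocrit, 0.05% parasitemia, incubated with compounds 96 h at 37 C, 5% CO2. Growth inhibition read as loss of luminescence; two-generation exposure targets delayed-death apicoplast inhibitors.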
Each line names hits and unclear results; the compound was inactive in the other large screens. Unless noted, the call rests on the fitted dose curve; in most records, active means well fitted curve in the direction sought with a large enough effect; inconclusive means small, poorly fitted or top-dose-only effect, or another doubt; inactive means no such curve, though single readings can be large; an effect the other way counts as inactive or inconclusive.

Cc1nn(-c2cccc(Cl)c2)c2nc(-c3cccnc3)cc(C(F)(F)F)c12	none (no result: HCV inh, SARS PLP yeast, Pf growth 48h, Pf growth 96h)
Cc1cc(C)nc(-n2nc(C)c3c2NC(=O)CC3c2ccccc2OC(C)C)n1 (configuration not stated)	none (no result: HCV inh, SARS PLP yeast, Pf growth 48h, Pf growth 96h)
CC(=O)Oc1ccc2oc(/C=C/N(C)C)c([N+](=O)[O-])c2c1	Pf growth 96h inconclusive (no result: Pf growth 48h)
Cc1cc(C)c(NC(=O)c2cc(CN3CCOCC3)on2)c(C)c1	none (no result: HCV inh, SARS PLP yeast, Pf growth 48h, Pf growth 96h)
CC(/C=N/n1c(-c2ccccc2)n[nH]c1=S)=C\c1ccco1	Sm TGR inh inconclusive
O=C(Nc1nnc(N2CCCCCC2)s1)Nc1cc(F)ccc1F	none (no result: HCV inh, SARS PLP yeast, Pf growth 48h, Pf growth 96h)
Cc1ccc(Cl)cc1-n1ncc2c(Nc3ccc4c(c3)OCCO4)ncnc21	HCMV antiviral -88 (no result: HCV inh, SARS PLP yeast, Pf growth 48h, Pf growth 96h)
CC1=NN(c2nc(N)nc(/C(C#N)=C/c3ccc([N+](=O)[O-])o3)n2)C(C)(C)C1	HCV inh 8.91µM (no result: Sm TGR inh, SARS PLP yeast, Pf growth 48h, Pf growth 96h)
Cc1cc(C)c(CN2CCN(C(=O)Cn3cnc(C(=O)Nc4ccc(C)c(C)c4)n3)CC2)c(C)c1	HCMV antiviral -101.7, HCV inh inconclusive (no result: Sm TGR inh, Pf growth 48h, Pf growth 96h)
COc1cccc(C(=O)C2CCCN(C/C=C/c3ccccc3OC)C2)c1 (configuration not stated)	Sm TGR inh inconclusive
O=C1NC[C@H](CCCCN2CCN(CC3CCCCC3)C(=O)C2=O)N(CC2CCCCC2)C1=O	none (no result: Sm TGR inh, HCV inh, SARS PLP yeast, Pf growth 48h, Pf growth 96h)
COc1cccc(NC(=O)Nc2nccc(C)n2)c1	none
O=C(COC(=O)CCOc1ccccc1)NCc1ccco1	Sm TGR inh 35µM
CCOc1ccc(NC(=O)c2cc3ccccc3cc2O)cc1	HCV inh inconclusive, Pf growth 48h 1.04µM, Pf growth 96h 1.85µM
O=C(N1CCOCC1)N1CCC(n2nnc3cc(F)ccc32)CC1	Pf growth 96h 10.4µM
O=C(CCCCn1c(=O)c2ccccc2n(Cc2ccccc2Cl)c1=O)NCc1ccc2c(c1)OCO2	none (no result: HCV inh, SARS PLP yeast, Pf growth 48h, Pf growth 96h)
N#CCc1c(C#N)c(N)nc(N2CCN(c3ccc(F)cc3)CC2)c1C#N	HCV inh inconclusive, Pf growth 48h 9.3µM (no result: Pf growth 96h)
O=S(=O)(NCC(c1cccnc1)N1CCN(c2ccc(F)cc2)CC1)c1cccs1 (configuration not stated)	Pf growth 48h inconclusive
COc1ccccc1-c1cc(C(F)(F)F)nc(S(=O)(=O)CCCC(=O)N2CCCCC2C)n1 (configuration not stated)	Sm TGR inh 22.4µM, HCV inh inconclusive, Pf growth 48h inconclusive
COCCCNC(=O)CN1C(=O)CSc2ncccc21	Pf growth 96h 2.62µM
Cc1nc(S(=O)(=O)c2ccc(Cl)cc2)c(NCc2ccccc2)o1	Sm TGR inh 39.8µM, HCV inh inconclusive (no result: Pf growth 48h, Pf growth 96h)
N#Cc1c(-c2ccncc2)cc(-c2ccc(F)cc2)nc1N	HCV inh inconclusive
NC(=O)c1ccc(OCC(F)(F)C(F)(F)C(F)(F)C(F)(F)C(F)(F)C(F)F)cc1	Pf growth 96h 12µM
COc1ccc(C(CNC(=O)COc2ccc(C)cc2)N2CCCCC2)cc1 (configuration not stated)	none (no result: HCV inh, SARS PLP yeast, Pf growth 48h, Pf growth 96h)
COc1cc(-c2nnc(COc3ccc4ccccc4c3)o2)cc(OC)c1OC	HCMV antiviral -107.4, Pf growth 96h inconclusive
CCOc1ccc(Cl)cc1-c1cc(C(=O)NCc2cccc(C(F)(F)F)c2)[nH]n1	none (no result: Sm TGR inh, HCV inh, SARS PLP yeast, Pf growth 48h, Pf growth 96h)
C[N+](C)(CC#Cc1ccccc1)CC(=O)c1ccccc1	Pf growth 48h inconclusive
Cc1ncoc1C(=O)N1CCCC(N2CCN(c3ccccc3F)CC2)C1 (configuration not stated)	HCMV antiviral inconclusive, Pf growth 48h inconclusive, Pf growth 96h inconclusive
CC(C)CN(C(=O)COC(=O)c1ccc2c(c1)NC(=O)CS2)C1CCS(=O)(=O)C1 (configuration not stated)	HCMV antiviral -84
FC(F)(F)c1cccc(C2NCc3ccccc3-n3cccc32)c1 (configuration not stated)	HCMV antiviral inconclusive, Pf growth 96h 4.7µM
Cc1cc(C)n(-c2ccc(C(=O)Nc3cccc(S(=O)(=O)N(C)C)c3)cc2)n1	HCMV antiviral -96, HCV inh 5µM, Pf growth 96h inconclusive
O=C(COC(=O)CCC(=O)c1ccc(F)cc1)NCc1ccc(Cl)cc1	none (no result: Sm TGR inh, Pf growth 48h, Pf growth 96h)
Cc1cc(-c2ccccc2)nc(Cl)c1C#N	none
CCc1nc2c(OCc3ccc4c(c3)OCO4)cccn2c1N(C=O)Cc1ccccc1	none (no result: Sm TGR inh, HCV inh, SARS PLP yeast, Pf growth 48h, Pf growth 96h)
C=CC(=O)NC(NC(=O)C=C)c1ccccc1F	Pf growth 48h inconclusive, Pf growth 96h 9.28µM
c1csc(CN2CCNCC2)c1	Pf growth 96h 10.4µM
CCCc1ccc(S(=O)(=O)N(C)S(=O)(=O)c2ccc(F)cc2)cc1	HCMV antiviral inconclusive, Pf growth 48h inconclusive, Pf growth 96h inconclusive
Cc1cc(C)n2nc(C(=O)OCC(=O)N(C)C3CCCCC3)nc2n1	none
Cc1ccccc1-c1ccc2c(c1)O[C@@H](CN(C)C(=O)Nc1ccc(C(F)(F)F)cc1)[C@H](C)CN([C@@H](C)CO)S2(=O)=O	HCMV antiviral -76 (no result: Sm TGR inh, HCV inh, SARS PLP yeast, Pf growth 48h, Pf growth 96h)
COc1cccc(CNC(=O)c2cc(C)nc3c2c(C)nn3-c2ccc(C)cc2)c1	none (no result: HCV inh, SARS PLP yeast, Pf growth 48h, Pf growth 96h)
CC(C(=O)c1c[nH]c2ccccc12)N1CCN(C(=O)c2ccco2)CC1 (configuration not stated)	Pf growth 48h 1.85µM, Pf growth 96h 2.08µM
CCN(CC)S(=O)(=O)c1ccc(OC)c(NC(=O)COc2ccc3c(C)cc(=O)oc3c2)c1	HCV inh inconclusive, Pf growth 48h inconclusive, Pf growth 96h 2.6µM
O=C(NCC[C@H]1CC[C@H](NS(=O)(=O)c2ccccc2F)[C@@H](CO)O1)c1ccc(F)cc1	none (no result: Sm TGR inh, HCV inh, SARS PLP yeast, Pf growth 48h, Pf growth 96h)
COC(=O)c1cc2ccsc2n1Cc1ccccc1F	Pf growth 96h 12µM
CCCCNC(=O)c1cnc(Cc2c[nH]c3ccccc23)c(I)c1	none (no result: Sm TGR inh, HCV inh, SARS PLP yeast, Pf growth 48h, Pf growth 96h)
COc1ccc2nc(C)cc(N3CCN(S(=O)(=O)c4ccccc4F)CC3)c2c1	HCV inh 7.08µM, Pf growth 48h inconclusive, Pf growth 96h 9.28µM
CC(C)CN(C(=O)CSc1nn(-c2ccc(Cl)cc2)c(=S)s1)C1CCS(=O)(=O)C1 (configuration not stated)	SARS PLP yeast inconclusive, Pf growth 48h 8.3µM, Pf growth 96h inconclusive

Screening data from PubChem BioAssay.
